From PubChem BioAssay (NCI)
Compounds without any hit were thinned out: in the full panel of roughly 79,000, 15% have a hit. Active and inactive are the calls of the source. No stated cut-off is given here; in the data, active means growth inhibition above about 70%; inactive means the rest.

Tests used:
[1] = NCI Yeast Anticancer Drug Screen. Data for the rad50 strain (AID 155);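 further: 0% = growth of vehicle-only cultures of the same strain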; settings: S. cerevisiae rad50 strain growth inhibition, stronger effect = higher value
Outline: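 DNA repair mutant yeast, compound exposure, growth read-out; inhibition is taken relative to vehicle.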

[2] = NCI Yeast Anticancer Drug Screen. Data for the mec2-1 strain (AID 157); settings: S. cerevisiae mec2-1 strain, stronger effect = higher value
Outline: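 Growth inhibition is read against vehicle-treated controls after compound exposure of the mec2-1 yeast strain, which is defective in DNA damage repair or cell cycle control.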

[3] = NCI Yeast Anticancer Drug Screen. Data for the sgs1 mgt1 strain (AID 161);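 further: 0% = growth of cultures given vehicle only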; settings: S. cerevisiae sgs1 mgt1 strain, stronger effect = higher value
Outline: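 This yeast growth screen uses a strain with defined DNA-repair lesions; compound-treated growth is compared with vehicle-treated growth.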

[4] = NCI Yeast Anticancer Drug Screen. Data for the cln2 rad14 strain (AID 165);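 further: 0% = growth equal to vehicle treated cultures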; settings: S. cerevisiae cln2 rad14 strain, stronger effect = higher value
Outline: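 Growth inhibition, relative to vehicle-treated controls, is the read-out. The test organism is a yeast strain with defined genetic alterations, cln2 rad14.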

[5] = NCI Yeast Anticancer Drug Screen. Data for the bub3 strain (AID 167); settings: S. cerevisiae bub3 mutant strain, stronger effect = higher value
Outline: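 In this screen, a yeast mutant lacking normal mitotic checkpoint function is challenged with compound. Relative growth versus vehicle gives the inhibition value.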

[6] = NCI Yeast Anticancer Drug Screen. Data for the mlh1 rad18 strain (AID 175); settings: S. cerevisiae mlh1 rad18 strain growth inhibition, stronger effect = higher value
Outline: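 Cells of a genetically altered yeast strain, deficient in DNA damage repair, were treated with compound. Their growth was then compared with that of vehicle-treated cultures to give inhibition.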

[7] = at 5.0 µM (retest, dose inferred, filed as 0.5)
[8] = at 50.0 µM (retest, dose inferred, filed as 5.0)

Measured: growth inhibition

On1c(-c2ccccc2)nc2ccccc2c1=S
inactive: [1]; [7] 32% | [1]; [8] 39% | [2]; [7] 41% | [2]; [8] 43% | [3]; [7] 47% | [3]; at 50.0 µM 37% | [4]; [7] 28% | [4]; at 50.0 µM 25.4% | [5]; [7] 50% | [6]; [7] 39% | [6]; [8] 43%
active: [1]; at 50.0 µM 86.5% | [2]; at 50.0 µM 86.7% | [3]; [8] 95% | [4]; [8] 95% | [5]; [8] 94% | [5]; at 50.0 µM 90.2% | [6]; at 50.0 µM 84.5%

O=C(c1ccc(O)c(Br)c1)c1ccc(O)c(Br)c1
inactive: [1]; [7] 43% | [1]; at 50.0 µM 28.7% | [3]; [7] 44% | [3]; at 50.0 µM 64.4% | [4]; at 50.0 µM 43.5%
active: [1]; [8] 99% | [2]; [7] 76% | [2]; [8] 99% | [2]; at 50.0 µM 76% | [3]; [8] 99% | [4]; [7] 83% | [4]; [8] 99% | [5]; [7] 83% | [5]; [8] 99% | [5]; at 50.0 µM 82.7% | [6]; [7] 76% | [6]; [8] 99% | [6]; at 50.0 µM 88%

CCCC[n+]1c(/C=C\c2c(OC)cc(OC)cc2OC)ccc2ccccc21
inactive: [1]; [7] 64% | [2]; [7] 61% | [3]; [7] 67% | [4]; [7] 56% | [6]; [7] 44%
active: [1]; [8] 97% | [1]; at 50.0 µM 88.8% | [2]; [8] 99% | [2]; at 50.0 µM 90.8% | [3]; [8] 99% | [3]; at 50.0 µM 91.7% | [4]; [8] 99% | [4]; at 50.0 µM 89.7% | [5]; [7] 86% | [5]; [8] 98% | [5]; at 50.0 µM 90.1% | [6]; [8] 97% | [6]; at 50.0 µM 88%

C=c1c2ccccc2oc2nc3[nH]c(N)c(C#N)c(N)c3c(=N)c12
active: [1]; [8] 82% | [1]; at 50.0 µM 74% | [2]; [8] 70% | [2]; at 50.0 µM 75% | [3]; [8] 79% | [3]; at 50.0 µM 73.8% | [4]; [8] 74% | [5]; [8] 79% | [5]; at 50.0 µM 81.7% | [6]; [8] 75%
inactive: [1]; [7] 16% | [2]; [7] 1% | [3]; [7] 11% | [4]; [7] 17% | [4]; at 50.0 µM 48.5% | [5]; [7] 18% | [6]; [7] 7% | [6]; at 50.0 µM 69.2%

Cc1ccc2cccc(OC(=O)Nc3cccc(C(F)(F)F)c3)c2n1
active: [1]; [8] 95% | [1]; at 50.0 µM 91.4% | [2]; [8] 98% | [2]; at 50.0 µM 89.9% | [3]; [8] 100% | [3]; at 50.0 µM 91.1% | [4]; [8] 98% | [4]; at 50.0 µM 91% | [5]; [8] 98% | [5]; at 50.0 µM 90.9% | [6]; [8] 98% | [6]; at 50.0 µM 92.5%
inactive: [1]; [7] 50% | [2]; [7] 39% | [3]; [7] 50% | [4]; [7] 38% | [5]; [7] 42% | [6]; [7] 50%

CN(C)c1ccc(/C=C/c2nccc3ccccc23)cc1
inactive: [1]; [7] -9% | [2]; [7] 8% | [3]; [7] 3% | [4]; [7] -8% | [5]; [7] 4% | [6]; [7] 10%
active: [1]; [8] 96% | [1]; at 50.0 µM 91% | [2]; [8] 96% | [2]; at 50.0 µM 91.9% | [3]; [8] 97% | [3]; at 50.0 µM 94.7% | [4]; [8] 96% | [4]; at 50.0 µM 75.5% | [5]; [8] 97% | [5]; at 50.0 µM 93.7% | [6]; [8] 95% | [6]; at 50.0 µM 91%

Nc1ccc(Oc2ccccc2)c(Cl)c1
active: [1]; [8] 91% | [1]; at 50.0 µM 97.6% | [2]; at 50.0 µM 92.5% | [3]; at 50.0 µM 97.6% | [4]; at 50.0 µM 93.5% | [5]; at 50.0 µM 90.5% | [6]; [8] 72% | [6]; at 50.0 µM 98%
inactive: [1]; [7] 10% | [2]; [7] -15% | [2]; [8] 30% | [3]; [7] 4% | [3]; [8] 61% | [4]; [7] 3% | [4]; [8] 60% | [5]; [7] 69% | [5]; [8] 52% | [6]; [7] 7%

O=[N+]([O-])c1cc(-c2ccccc2)c(O)c([N+](=O)[O-])c1
inactive: [1]; [7] 31% | [2]; [7] 22% | [2]; [8] 60% | [3]; [7] 27% | [4]; [7] 27% | [4]; [8] 51% | [5]; [7] 17% | [5]; [8] 55% | [6]; [7] 31% | [6]; [8] 67%
active: [1]; [8] 78% | [1]; at 50.0 µM 93.8% | [2]; at 50.0 µM 88.8% | [3]; [8] 71% | [3]; at 50.0 µM 85.8% | [4]; at 50.0 µM 74.8% | [5]; at 50.0 µM 89.4% | [6]; at 50.0 µM 92.8%

Cc1cc(Br)c2nsnc2c1[N+](=O)[O-]
active: [1]; [8] 94% | [2]; [8] 97% | [2]; at 50.0 µM 78.5% | [3]; [8] 85% | [3]; at 50.0 µM 80.8% | [4]; [8] 88% | [4]; at 50.0 µM 71.2% | [5]; [8] 87% | [6]; [8] 95% | [6]; at 50.0 µM 77.9%
inactive: [1]; [7] 33% | [1]; at 50.0 µM 54.4% | [2]; [7] 43% | [3]; [7] 30% | [4]; [7] 32% | [5]; [7] 20% | [5]; at 50.0 µM 68.7% | [6]; [7] 37%
